# Laboratory results: PubChem BioAssay AID686978 (National Center for Advancing Translational Sciences (NCATS), 2013)
# About 64,000 (15%) of roughly 420,000 compounds were called active. Roughly 27% stayed inconclusive and do not appear here. The call rests on the fitted dose curve; in most records, active means well fitted inhibition curve with a large enough effect; inconclusive means small, poorly fitted or top-dose-only effect; inactive means flat fitted curve, though single readings scatter. Not all results are given here. A call without a number means that no potency is given here.
# Experiment: qHTS for Inhibitors of human tyrosyl-DNA phosphodiesterase 1 (TDP1): qHTS in cells in absence of CPT; further: nearly all actives have a fitted effect of over 55% in size
# Conditions: DT40 Tdp1-/- hTDP1 cells, no CPT, ATP luminescence, 48 h; activity change, negative = growth inhibition: at 46.2 µM (top of the series)
# In short: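 Chicken DT40 Tdp1-/- cells stably complemented with human TDP1 were seeded at 400 cells/well with DMSO in place of 20 nM camptothecin. After compound pinning, cells grew at least 48 hr at 37 °C; viability read by CellTiter-Glo luminescence.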
# Potency means the concentration at half of the fitted maximal effect.
row,Structure (SMILES),Potency
1,COc1cc(C2C(C(=O)OCCC#N)=C(C)NC3=C2S(=O)(=O)c2ccccc23)cc(OC)c1OC (stereo not given),inactive
2,O=C(Cn1cc(C(=O)c2cccs2)c2ccccc21)NCc1cccs1,inactive
3,O=c1c2c(nc3nc[nH]n13)CCC2,inactive
4,CC(=O)c1cccc(NC(=O)C2CCCN(S(=O)(=O)c3cccc4nonc34)C2)c1 (stereo not given),inactive
5,Cc1ccc(S(=O)(=O)c2c[nH]c3ccc(Cl)cc3c2=O)cc1,inactive
6,CCN(CC(=O)NCc1cccs1)C(=O)c1cccc(S(=O)(=O)Nc2ccccc2OC)c1,inactive
7,c1ccc(-n2nnnc2NC2CCCCCC2)cc1,inactive
8,CCOc1cccc(-c2nnc(SCC(=O)NC3CC3)n2C)c1,inactive
9,Cc1ccc(NC(=O)Nc2cc(-c3ccccc3)nn2C)cc1Cl,20.6 µM (active)
10,O=C(OCC(O)C(O)COC(=O)c1ccccc1)c1ccccc1 (stereo not given),inactive
11,CCOC(=O)C1=C(C)N=c2s/c(=C\C(=O)OC)c(=O)n2C1c1ccc(OC)cc1 (stereo not given),inactive
12,COc1ccc(-c2oc3ncnc(NCCCO)c3c2-c2ccc(OC)cc2)cc1,16.4 µM (active)
13,COc1ccc(C(=O)OCC(=O)Nc2cccc(C(C)=O)c2)cc1OC,inactive
14,COc1ccc(Nc2cc(C(=O)NCCCN(C)c3ccccc3)c3ccccc3n2)c(OC)c1,11.6 µM (active)
15,COC(=O)CN1C(=O)[C@H]2[C@@H](/C=C/c3ccccc3)N3C(=O)CN(CC4CC4)C(=O)[C@@]3(Cc3ccccc3)[C@H]2C1=O,inactive
16,O=C(O)CN(Cc1ccco1)S(=O)(=O)c1ccc(F)cc1,inactive
17,COc1ccc(NS(=O)(=O)c2cc3c(cc2C)N(C(C)=O)CCO3)cc1,inactive
18,COc1ccc(CN(C)C(=O)Cc2c[nH]c3ccccc23)c(OC)c1OC,inactive
19,CN(CCC#N)c1ncnc2scc(-c3ccccc3)c12,14.6 µM (active)
20,CCOc1ccc(-c2cc3nc(C4CCN(C(=O)OC(C)(C)C)CC4)c(C(=O)Nc4ccc(C(=O)OC)cc4)cn3n2)cc1,inactive
21,O=C(CCC(=O)c1cccs1)NCc1ccccc1,inactive
22,COc1cc2[nH]c(=S)n(CCN3CCCCC3C)c(=O)c2cc1OC (stereo not given),inactive
23,CC1CCCC(C)N1C(=O)CSc1nnnn1C1CCCC1 (stereo not given),inactive
24,Cc1cn(C)c(CC(=O)NCc2ccc(Cl)cc2)c1C(=O)O,inactive
25,COc1ccc(F)c(CN2CCC3(CCC(CNC(=O)c4ccn(C)n4)O3)CC2)c1 (stereo not given),inactive
26,COc1ccc(C(=O)COC(=O)CNC(=O)c2cccs2)cc1Br,inactive
27,CC(C)OCCCNC(=S)N1CCC(C(=O)c2ccc3c(c2)OCCO3)CC1,14.6 µM (active)

row,Structure (SMILES),Potency
1,O=C(Nc1cccc(-c2nc3ncccc3o2)c1)c1ccco1,inactive
2,CC(C)Oc1ccc(NC(=O)c2cc3ccccc3o2)cc1,inactive
3,Cc1cccc(Cn2c(SCCO)nc3c2c(=O)n(C)c(=O)n3C)c1,14.6 µM (active)
4,CC(C)C(=O)Nc1oc(-c2ccccc2)cc1C#N,inactive
5,Cc1c(C(=O)O)nnn1-c1nonc1N,inactive
6,Cc1onc(-c2c(F)cccc2Cl)c1C(=O)N(C)CC(=O)Nc1cccc(F)c1,inactive
7,COc1ccc(CCNC(=O)COC(=O)Cc2cc(OC)c(OC)c(OC)c2)cc1,inactive
8,CCOC(=O)c1cccc(NC(=O)CN2C(=O)C3CC=CCC3C2=O)c1 (stereo not given),inactive
9,COc1ccc(Cl)cc1NC(=O)CCN1CCOCC1,inactive
10,O=C(NNC(=S)Nc1ccc(F)cc1)[C@H]1C[C@@H]1c1ccccc1,inactive
11,OCc1n[nH]c(CO)n1,inactive
12,CN(C(=O)c1ccccc1)c1nccnc1C#N,inactive
13,CC(Oc1ccc(Cl)cc1)C(=O)OCC(=O)Nc1ncc(Cl)cc1Cl (stereo not given),inactive
14,O=C(Nc1ccc(Br)cn1)c1ccc([N+](=O)[O-])o1,5.17 µM (active)
15,O=C(/C=C/c1ccc([N+](=O)[O-])o1)NNC(=O)c1ccc(F)cc1,1.84 µM (active)
16,CCCN(C(=O)CSc1nnc(N)s1)c1c(N)n(Cc2ccccc2)c(=O)[nH]c1=O,inactive
17,O=C(O)C#Cc1cccc2ccccc12,inactive
18,O=C(CCn1c(=O)oc2ccccc21)Nc1ccon1,inactive
19,CCCc1cc(=O)[nH]c(SCC(=O)Nc2sc3c(c2C#N)CCCC3)n1,inactive
20,COc1ccccc1CN1CCNC(=O)C1CC(=O)N(C)CC1CCOCC1 (stereo not given),inactive
21,O=C(CNC(=O)N1CC(=O)Nc2ccccc21)Nc1ccc(Br)cc1F,inactive
22,Cc1ccc(N2CCN(C3=NC(=O)/C(=C\c4cccs4)S3)CC2)cc1,inactive
23,Cc1n[nH]c(=O)c2c(NC(=O)COC(=O)c3ncc(Cl)c(Cl)c3Cl)oc(C)c12,inactive
24,Cc1c(NC(=O)CSCc2ccccc2)cccc1C(=O)O,inactive
25,CC(C)Nc1nc(NCCOc2ccccc2Cl)c2sccc2n1,20.6 µM (active)
26,CCCC(=O)OCC(=O)Nc1cc(Cl)ccc1[N+](=O)[O-],inactive
27,CCC(C)NC(=O)C1CCC(=O)N1Cc1ccc(C)cc1 (stereo not given),inactive

row,Structure (SMILES),Potency
1,Nc1nc(SCc2ccccc2Cl)n[nH]1,inactive
2,CN(CCc1ccccn1)C(=O)c1ccc(OC2CCN(CCc3ccccc3)CC2)cc1,inactive
3,CC1CN(C(=O)CCC(=O)NCCCN2CCC(Cc3ccccc3)CC2)c2cc(Cl)ccc2O1 (stereo not given),18.4 µM (active)
4,S=C(Nc1ccc(Br)cc1Cl)N1CCC2(CC1)OCCO2,inactive
5,Cc1ccc(N(C(=O)c2sc(C)nc2C)C(C(=O)NC(C)(C)C)c2ccncc2)cc1 (stereo not given),inactive
6,NC(=O)C1CC=CCC1C(=O)OCC(Cl)=C(Cl)Cl (stereo not given),inactive
7,NC(=O)COC(=O)c1sc2cc(F)ccc2c1Cl,inactive
8,COc1cccc(CNn2cn[nH]c2=S)c1OCc1ccccc1,inactive
9,Cc1ccc(-c2nn(-c3ccc(F)cc3)cc2C(=O)NCC(c2cccs2)N2CCOCC2)cc1 (stereo not given),14.6 µM (active)
10,FC(F)(F)c1ccccc1-c1nc(-n2ccnc2)c2ccccc2n1,inactive
11,COCCN1Cc2cccc(C(=O)Nc3ccccc3OC)c2C1=O,inactive
12,Cc1nn(-c2ccccc2)c(NC(=O)c2cccs2)c(-c2ccc(Cl)cc2)c1=O,inactive
13,COc1cc(/C=C2\C(=N)N3N=C(CC(=O)N4CCOCC4)SC3=NC2=O)cc(OC)c1OC,inactive
14,Cc1nnc(SCCCCSc2nnc(C)c(=O)[nH]2)[nH]c1=O,inactive
15,CC(C)CN(C(=O)c1cccc(S(=O)(=O)N2CCCCC2)c1)C1CCS(=O)(=O)C1 (stereo not given),inactive
16,COc1ccc(-c2nc3cnccn3c2NC(C)(C)CC(C)(C)C)cc1O,18.4 µM (active)
17,COC(=O)C1=C(Nc2ccc(OC)cc2)C=C(C)C(C(=O)OC)C1c1ccc(C)cc1 (stereo not given),16.4 µM (active)
18,Cn1nc(-c2ccccc2)c2cc([N+](=O)[O-])ccc21,inactive
19,COc1ccc(S(=O)(=O)N2CCN(CC(=O)N3CCOCC3)CC2)cc1OC,inactive
20,Nc1cc(N)nc(SCc2cccc(F)c2)n1,inactive
21,CC(C)(C)NC(=O)CN(C(=O)c1ccc(Cl)nc1)c1cccc2ccccc12,inactive
22,CCN(CC(=O)NCc1cccs1)C(=O)/C=C/c1ccc(C)cc1,inactive
23,Cc1ccc(S(=O)(=O)N2CCC(C(=O)NCC3CCCO3)CC2)cc1 (stereo not given),inactive
24,Nc1nc(Br)c2ccccc2c1-c1ccc(F)cc1,inactive
25,Cc1cc(F)ccc1N1CCC(N2CCN(C)C(CCO)C2)CC1 (stereo not given),inactive
26,CC1(C)CC(=O)C(C=NCc2cccnc2)=C(O)C1,inactive
27,Cc1cccc(OCc2nnc(SCC(=O)N3CCN(C(=O)c4ccco4)CC3)n2C)c1C,inactive

row,Structure (SMILES),Potency
1,C=CCNC(=O)C12CC3CC(C1)CC(C(=O)NCC=C)(C3)C2,inactive
2,CC(=O)c1sc(NC(=O)c2ccc(C)cc2)nc1C,inactive
3,C=CCn1c(SCC(N)=O)nnc1-c1cc2c(s1)CCC(CC)C2 (stereo not given),inactive
4,COc1ccc(C(CNC(=O)c2ccc(S(=O)(=O)Nc3ccccc3C)cc2)N2CCOCC2)cc1 (stereo not given),inactive
5,COc1cnn(-c2ccc([N+](=O)[O-])cc2)c(=O)c1Cl,inactive
6,CC(OC(=O)CNS(=O)(=O)/C=C/c1ccccc1)C(=O)Nc1ccc(S(=O)(=O)N2CCCC2)cc1 (stereo not given),inactive
7,O=C(CN(c1cc(C(F)(F)F)ccc1Cl)S(=O)(=O)c1ccccc1)NCc1cccnc1,18.4 µM (active)
8,Brc1cc(Br)c(Oc2cc(Br)c(Br)cc2Br)cc1Br,inactive
9,O=S(=O)(c1ccc(F)cc1)N1CCN(C(=S)NCc2ccco2)CC1,inactive
10,CC(=O)NC(CC(=O)Nc1nc(-c2ccccc2)c(C(C)=O)s1)c1ccccc1 (stereo not given),inactive
11,Cc1csc2nc(COC(=O)c3ccc(NC(=O)COc4ccccc4F)cc3)cc(=O)n12,18.4 µM (active)
12,COCc1cc(=O)n2[nH]c(C)c(-c3ccccc3)c2n1,inactive
13,CC1CCCC(NC(=O)COC(=O)c2ccccc2C(=O)N(C)C2CCCCC2)C1C (stereo not given),14.6 µM (active)
14,CCCNC(=O)CCn1cc(-c2ccc(OC)cc2)nc1CCN,inactive
15,O=C1/C(=C\c2ccccc2Cl)SC(=S)N1CCC(=O)N1CCCc2ccccc21,14.6 µM (active)
16,COc1ccc(/C=C/C(=O)c2cc(Br)ccc(=O)c2O)cc1,20.6 µM (active)
17,Cc1ccccc1NC(=O)CCOc1ccccc1,inactive
18,Cc1cccc(-n2c(C)cc(/C=N\NC(=O)c3cccs3)c2C)c1,16.4 µM (active)
19,COc1cc(NS(=O)(=O)c2ccc(NC(=O)c3ccc(S(=O)(=O)N4CCCCC4)cc3)cc2)ncn1,inactive
20,COc1ccc(S(=O)(=O)N2CCOC2CNC(=O)C(=O)NCc2ccncc2)cc1C (stereo not given),inactive
21,O=C(Cn1c(=O)sc2ccccc21)Nc1ccc2c(c1)OCCO2,inactive
22,CCCCSc1nnc(-c2ccc(NC(=O)CC)cc2)n1C,inactive
23,CSc1ccccc1NC(=O)c1cc(Cl)sc1Cl,inactive
24,CCCC(=O)NC(Nc1ccccc1OC)C(Cl)(Cl)Cl (stereo not given),inactive
